Assay outcomes: PubChem, Sanford-Burnham Center for Chemical Genomics
ER stress surv: ER stress cell death inhibition. CSM14.1 thapsigargin ER stress survival, ATP luminescence. relative survival (cellular ATP), % at 15 µg/mL (by protocol). 48,000 tested, 0.33% active. AID 1010;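 active = survival measured by cellular ATP above 50% at 15 µg/ml in the first screen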;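 also: cell death triggered by about 15 µM thapsigargin; ATP read 24 h after thapsigargin was added; plate controls were thapsigargin with DMSO for no effect and DMSO without thapsigargin for full effect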
Starred values were filed as active, the others as inactive. Shown is part of a subset that was picked to be rich in hits.

SMILES | ER stress surv
COc1cccc(-n2sc3c(c2=S)-c2cc(C)ccc2NC3(C)C)c1 | -5
COc1ccc(C2CC(=O)C3=C(C2)Nc2ccccc2NC3c2ccccc2Cl)cc1 (stereo not drawn) | 101*
Cc1ccccc1C(=O)N1CCN(Cc2ccccc2)CC1 | -1
COc1ccc(OC)c(-c2nc(-c3ccccc3)c(-c3cccs3)[nH]2)c1 | 7
O=C1CC(c2ccccc2)CC(O)=C1C=NCc1ccc2c(c1)OCO2 (stereo not drawn) | 6
Cc1cc(C=C2C(=O)N(C)C(=O)N(C)C2=O)c(C)n1-c1ccc([N+](=O)[O-])cc1 | 9
Cc1c(NC(=O)c2cc([N+](=O)[O-])ccc2Cl)cccc1-c1nc2ccccc2s1 | -3
CC(C)COc1ccc(C(=O)N/C(=C/c2ccccc2)C(=O)NCC(=O)OCc2ccccc2)cc1 | 80*
O=C(Nc1ccccc1Oc1ccccc1)c1cc2cc(Cl)cc(Cl)c2oc1=O | 14
O=S(=O)(Nc1ccc(Cl)cc1Cl)c1ccc2ccccc2c1 | 8
O=C(Nc1ccc(O)c(-c2nc3ccccc3s2)c1)c1cccc(Cl)c1Cl | -1
Cc1cccc(C)c1-n1c(C)cc(/C=N/NC(=O)c2cccnc2)c1C | 1
COc1ccc(C2CC(=O)C3=C(C2)Nc2ccccc2NC3c2cccc(O)c2)cc1 (stereo not drawn) | -4
Clc1ccc(C=NN2CCN(Cc3ccccc3Cl)CC2)c(Cl)c1 | 11
COc1ccc(C2CC(=O)C3=C(C2)Nc2ccccc2NC3c2ccc(OCc3ccccc3)c(OC)c2)cc1 (stereo not drawn) | 0
COc1ccc(C(=O)N2CCN(Cc3cccc(C)c3)CC2)cc1OC | 2
CCOc1cc(C2Nc3ccccc3NC3=C2C(=O)CC(c2ccc(OC)cc2)C3)ccc1OC(=O)C1CC1 (stereo not drawn) | 2
COc1cccc(OCCOc2ccc(/C=C3\C(=O)NN(c4ccccc4)C3=O)cc2OC)c1 | 11
O=C(c1ccncc1)N1CCN(Cc2cccc(Oc3ccccc3)c2)CC1 | -2
Cc1onc(-c2c(F)cccc2Cl)c1C(=O)NCc1ccc(Cl)cc1 | -3
COc1ccc(C2CC(=O)C3=C(C2)Nc2ccccc2NC3c2ccc(F)cc2)cc1OC (stereo not drawn) | 13
COc1ccc(C2CC(=O)C3=C(C2)Nc2ccccc2NC3c2ccccc2OC)cc1 (stereo not drawn) | 3
O=C1CC(c2ccccc2)CC2=C1C(c1ccc(Cl)c(Cl)c1)Nc1ccccc1N2 (stereo not drawn) | 6
CCn1c2ccccc2c2cc(CN3CCN(C(=O)c4ccc([N+](=O)[O-])cc4)CC3)ccc21 | 91*
O=C1CC(c2ccccc2)CC2=C1C(c1cccc(Br)c1)Nc1ccccc1N2 (stereo not drawn) | 88*
SMILES | ER stress surv
CCOC(=O)c1c(NC(=O)c2ccccc2OC)sc2c1CCCCC2 | -1
C/C(=N/O)c1ccc(NC2=C(N3CCCC3)C(=O)c3ccccc3C2=O)cc1 | 3
O=S(=O)(Nc1ccccc1C(F)(F)F)c1ccccc1 | 2
CC(=O)c1cccc(N2C(=O)C3C4C=CC(C4=C(C)C)C3C2=O)c1 (stereo not drawn) | 1
Cc1cc(Cl)cc(Cl)c1OCCNC(C)(C)C | -9
COc1ccc(CN2CCN(C(=O)c3ccccc3)CC2)c(OC)c1OC | 1
Cc1ccc(N(Cc2ccc(C(=O)N/N=C/c3cc(Br)c(C)o3)cc2)S(C)(=O)=O)cc1C | 80*
COc1ccc(C2CC(=O)C3=C(C2)Nc2ccccc2NC3c2ccc(Cl)c([N+](=O)[O-])c2)cc1 (stereo not drawn) | 104*
O=C(O)/C=C/C(=O)Nc1ccc(-c2ccc(NC(=O)/C=C/C(=O)O)cc2)cc1 | -3
C=CCC1(C#N)C(=S)NC2=C(C(=O)CC(C)(C)C2)C1c1ccc(Br)cc1 (stereo not drawn) | -9
COc1ccccc1OCCNC(=O)c1ccc(Oc2ccccc2)cc1 | 52*
CCCNc1nc(OCC(F)(F)F)nc(OCC(F)(F)F)n1 | 1
COc1cc(NC(=O)c2ccc(-c3ccc(Cl)cc3)o2)ccc1NC(=O)c1ccco1 | -1
CCc1nnc(NC(=O)c2ccccc2F)s1 | 0
C(#Cc1ccccc1)CN1CCN(CC#Cc2ccccc2)CC1 | 5
O=C(NCCO)c1ccc2nc3c4ccccc4c4ccccc4c3nc2c1 | 0
CCC(Oc1ccccc1)C(=O)N1CCN(C(c2ccccc2)c2ccccc2)CC1 (stereo not drawn) | 47
COc1cccc(-n2c(O)c(C=Nc3ccc4c(c3)OCO4)c(=O)[nH]c2=O)c1 | 5
COc1ccc(C2CC(=O)C3=C(C2)Nc2ccccc2NC3c2ccc(OC(C)=O)c(OC)c2)cc1OC (stereo not drawn) | 3
COc1ccc2ccccc2c1-c1nnc2ccc(C(F)(F)F)cn12 | 60*
CC(C)(C)c1cc(Br)ccc1OCC(=O)O | -1
COc1ccc(C2CC(=O)C3=C(C2)Nc2ccccc2NC3c2cc(OC)c(OC)cc2Br)cc1 (stereo not drawn) | 4
CCOc1ccc(C(=O)Nc2ccc(Cc3ccncc3)cc2)cc1Cl | 35
Cc1ccc(C(=O)N/C(=C/c2cccnc2)c2nc3ccccc3[nH]2)cc1 | -2
CCOc1ccccc1NC(=O)c1c(NC(=O)c2cccc(F)c2)sc2c1CCCCC2 | 53*
SMILES | ER stress surv
O=C(C1CC1c1ccccc1)N1CCN(C(c2ccccc2)c2ccccc2)CC1 (stereo not drawn) | 104*
CC(C)CCNC1=CC(=O)CC(c2ccccc2)C1 (stereo not drawn) | -1
CCOc1ccc(C(=O)Nc2cccc(NC(=O)c3ccc(F)cc3)c2)cc1 | 0
Cc1ccccc1N=C1NC(=O)CS1 | 9
Cc1cccc(NC(=O)c2ccc(C(=O)Nc3cccc(C)c3)nc2)c1 | 12
CC(=O)C1=C(O)C(=O)N(CCN(C)C)C1c1cccc([N+](=O)[O-])c1 (stereo not drawn) | -3
CC(C)CN1C(=O)/C(=C/c2ccco2)SC1=S | -2
CCOc1ccc(N/C(C)=C/C(=S)Nc2ccccc2)cc1 | -5
N#CCC(=O)N1CCN(C(c2ccccc2)c2ccccc2)CC1 | -4
O=C1N=c2ccc(Br)cc2=C1c1sc(=S)n(NC(=O)c2ccccc2Cl)c1O | 12
CN(C)CCN(Cc1ccccc1)c1ccnc(N(C)C)c1C#N | -4
CCOc1ccc(Oc2cc(NC(=O)c3ccco3)cc([N+](=O)[O-])c2)cc1 | -4
CCOc1cc(C2Nc3ccccc3NC3=C2C(=O)CC(c2ccc(OC)cc2)C3)cc(Cl)c1O (stereo not drawn) | 112*
CCn1c2ccccc2c2cc(CN3CCN(C(=O)c4cc(OC)c(OC)c(OC)c4)CC3)ccc21 | 113*
O=C(CC1SC(=Nc2ccccc2)N(c2ccccc2)C1=O)Nc1ccc(F)cc1 (stereo not drawn) | 2
CCn1c2ccccc2c2cc(CN3CCN(Cc4ccc(OC)c(OC)c4OC)CC3)ccc21 | -4
COc1ccc(CCNC(=O)/C(=C/c2ccc(C(C)C)cc2)NC(=O)c2ccccc2)cc1OC | 79*
CC(C)(C)c1ccc(C(=O)N2N=C(c3cccnc3)CC2(O)C(F)(F)F)cc1 (stereo not drawn) | 55*
O=C(c1cccc(Cl)c1)N1CCN(c2cccc(Cl)c2)CC1 | 8
Cc1ccc(-n2c(C)cc(/C=N/NC(=O)c3ccncc3)c2C)cc1C | 67*
COc1ccc(C(=O)N2CCN(Cc3ccccc3)CC2)c(OC)c1 | -2
